The values that follow come from the supplement of paper PMC4894684.

Where a name gives a salt, the structure may show the parent alone. ± gives the standard deviation of the averaged measurements.

The subject of this test is Toxoplasma gondii RH (in HFF). Nature of the test: parasite growth relative to the screen mean (all compounds = 100%); higher = less inhibition of parasite growth. To be noted: 5 µM; 72 h; oxygen 21 %. The method in brief:
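Library compounds (10 mM DMSO stocks) were pin-transferred to 5 µM final onto confluent human foreskin fibroblasts in 96-well plates, then infected within 2 h with RH β-Gal–GFP Toxoplasma (MOI 1:5) and grown 72 h at 21% O2. Parasite number came from a CPRG β-Gal assay against in-plate standard curves. Growth is expressed relative to the screen mean (all compounds = 100%), averaged over two screens. Uninfected host-cell viability was checked by CellTiter-Blue.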
Turning to `Cc1[nH]c(/C=C2\C(=O)Nc3ccc(S(=O)(=O)Cc4c(Cl)cccc4Cl)cc32)c(C)c1C(=O)N1CCC[C@@H]1CN1CCCC1`, the parasite growth is < 0%.
As to `CN(C)C/C=C(/c1ccc(Br)cc1)c1cccnc1` [Zimelidine dihydrochloride], the parasite growth was found to be 126 ± 4.6%.
In turn, `CCSC(=N)N` [EIT hydrobromide] registered a parasite growth of 166 ± 23%.
In turn, `CC(C)NCCN(C(C)C)S(=O)(=O)c1ccc(Cl)cc1Cl` returned a parasite growth of 142 ± 34%.
`CCCc1c(OCCCOc2ccc(OCC(=O)O)cc2)ccc(C(C)=O)c1O` came in with a parasite growth of 135 ± 1.4%.
With `NC(=O)N/N=C/c1ccc(Oc2ccc(F)cc2)cc1`, the parasite growth was 145 ± 19%.
